Measurements taken from PubChem BioAssay AID1159580 (chemical genetic matrix, 2015).
Where “and” joins values, the source holds several entries; their conditions need not be identical. Identical values can stand only once. In all, about 5,500 compounds went through this assay and about 2,000 (36%) were called active. Roughly 18% stayed inconclusive and do not appear here. Rule as the data show it: active = normalized growth mostly below about 0.91 (no sharp cut-off); inconclusive = no clear call, values can overlap the other calls; inactive = mostly above about 0.92. The list shows a part of the results.

Assay: chemical genetic growth profiling, strain panel (AID 1159580);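 also: tested at 20 µM; growth read once vehicle control cultures reached saturation at 30 °C; 1 = growth at the plate median or of vehicle wells; lower values mean less growth of the strain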
Conditions: S. cerevisiae deletion strains, growth OD

Measured: normalized growth

CCOC(=O)C(C)(C)Oc1ccc(Cl)cc1
inactive: locus YAL013W, strain DEP1, hits give low values 1.01 and 0.989 | locus YAL021C, strain ccr4, hits give low values 0.996 | locus YAL026C, strain drs2, hits give low values 0.989 | locus YAL030W, strain snc1, hits give low values 0.976 | locus YAL040C, strain CLN3, hits give low values 0.985 | locus YBL061C, strain skt5, hits give low values 0.978 | locus YBR009C, strain hhf1, hits give low values 0.982 | locus YBR021W, strain FUR4, hits give low values 0.988 | locus YBR023C, strain chs3, hits give low values 0.985 | locus YBR171W, strain sec66, hits give low values 0.973 | locus YBR229C, strain ROT2, hits give low values 1.01 | locus YBR231C, strain swc5, hits give low values 0.977 | locus YBR279W, strain paf1, hits give low values 0.986 | locus YCL011C, strain gbp2, hits give low values 0.991 | locus YCL016C, strain dcc1, hits give low values 0.986 | locus YCL029C, strain bik1, hits give low values 1 | locus YCL061C, strain MRC1, hits give low values 0.98 | locus YCL069W, strain vba3, hits give low values 0.981 | locus YCR088W, strain abp1, hits give low values 0.984 | locus YDL005C, strain med2, hits give low values 0.972 | locus YDL035C, strain GPR1, hits give low values 1.01 | locus YDL040C, strain nat1, hits give low values 0.979 | locus YDL074C, strain BRE1, hits give low values 1.02 | locus YDL101C, strain DUN1, hits give low values 0.999 | locus YDL134C, strain PPH21, hits give low values 0.999 | locus YDL185W, strain tfp1, hits give low values 1.01 | locus YDL192W, strain arf1, hits give low values 1.01 | locus YDR001C, strain nth1, hits give low values 0.983 | locus YDR069C, strain doa4, hits give low values 0.984 | locus YDR101C, strain arx1, hits give low values 0.99 | locus YDR137W, strain rgp1, hits give low values 0.964 | locus YDR150W, strain NUM1, hits give low values 1 | locus YDR159W, strain sac3, hits give low values 0.945 | locus YDR162C, strain NBP2, hits give low values 1.01 | locus YDR195W, strain ref2 0.954 | locus YDR297W, strain sur2, hits give low values 0.982 | locus YDR318W, strain mcm21, hits give low values 1 | locus YDR334W, strain swr1, hits give low values 0.987 | locus YDR335W, strain msn5, hits give low values 0.986 | locus YDR388W, hits give low values 0.995 | locus YDR392W, strain spt3, hits give low values 0.87 | locus YDR502C, strain sam2, hits give low values 0.996 | locus YEL003W, strain gim4, hits give low values 0.992 | locus YEL037C, strain rad23, hits give low values 1.02 | locus YEL061C, strain CIN8 (second series), hits give low values 0.981 | locus YEL061C, strain CIN8, hits give low values 1.01 | locus YER002W, strain NOP16, hits give low values 0.998 | locus YER015W, strain faa2, hits give low values 0.971 | locus YER016W, strain bim1, hits give low values 0.984 | locus YER110C, hits give low values 0.992 | locus YER111C, strain swi4, hits give low values 0.985 | locus YER155C, strain BEM2 (second series), hits give low values 0.922 | locus YER155C, strain BEM2, hits give low values 1 | locus YER167W, strain BCK2, hits give low values 0.998 | locus YFR010W, strain ubp6, hits give low values 1.01 | locus YGL078C, strain dbp3, hits give low values 1.01 | locus YGL086W, strain mad1, hits give low values 1 | locus YGL167C, strain pmr1, hits give low values 0.975 | locus YGL173C, strain kem1, hits give low values 0.984 | locus YGL227W, strain vid30, hits give low values 0.975 | locus YGL240W, strain doc1, hits give low values 0.949 | locus YGL248W, strain PDE1, hits give low values 1.01 | locus YGL253W, strain hxk2, hits give low values 1 | locus YGR078C, strain PAC10, hits give low values 1.02 | locus YGR135W, strain pre9, hits give low values 1 | locus YGR252W, strain gcn5, hits give low values 0.993 | locus YHR013C, strain ard1, hits give low values 1.02 | locus YHR027C, strain rpn1, hits give low values 0.986 | locus YHR030C, strain SLT2, hits give low values 1.01 and 0.939 | locus YHR079C, strain IRE1 (second series), hits give low values 1 | locus YHR079C, strain IRE1, hits give low values 0.946 | locus YHR094C, strain hxt1, hits give low values 0.993 | locus YHR129C, strain ARP1, hits give low values 1 | locus YHR142W, strain chs7, hits give low values 0.993 | locus YHR200W, strain rpn10, hits give low values 1 | locus YIL066C, strain RNR3, hits give low values 1.01 | locus YIL073C, strain SPO22, hits give low values 1.02 | locus YIL125W, strain kgd1, hits give low values 0.998 | locus YIR030C, strain dcg1, hits give low values 0.994 | locus YJL092W, strain hpr5, hits give low values 0.978 | locus YJL095W, strain BCK1 (second series), hits give low values 0.985 | locus YJL095W, strain BCK1, hits give low values 0.986 and 0.943 | locus YJL115W, strain asf1, hits give low values 0.965 | locus YJL129C, strain trk1, hits give low values 0.973 | locus YJL134W, strain LCB3, hits give low values 1 | locus YJL154C, strain vps35, hits give low values 0.992 | locus YJL164C, strain tpk1, hits give low values 0.985 | locus YJL166W, strain qcr8, hits give low values 0.978 | locus YJL168C, strain set2, hits give low values 0.997 | locus YJL187C, strain SWE1 (second series), hits give low values 1.01 | locus YJL187C, strain SWE1, hits give low values 0.97 | locus YJR043C, strain POL32, hits give low values 1 | locus YJR066W, strain TOR1, hits give low values 0.943
